# D2 PAM-1 = positive allosteric modulators of human D2 dopamine receptor; P14416; DiscoveRx D2 beta-arrestin cells, luminescence, 90 min; 100% = 57 uM dopamine signal; potentiation, % (test concentration not listed); actives 0.23% (n = 360,000); in the data active = potentiation above about 50%; inconclusive = mostly about 30% to 49%
# Target sequence (P14416 whole entry, looked up): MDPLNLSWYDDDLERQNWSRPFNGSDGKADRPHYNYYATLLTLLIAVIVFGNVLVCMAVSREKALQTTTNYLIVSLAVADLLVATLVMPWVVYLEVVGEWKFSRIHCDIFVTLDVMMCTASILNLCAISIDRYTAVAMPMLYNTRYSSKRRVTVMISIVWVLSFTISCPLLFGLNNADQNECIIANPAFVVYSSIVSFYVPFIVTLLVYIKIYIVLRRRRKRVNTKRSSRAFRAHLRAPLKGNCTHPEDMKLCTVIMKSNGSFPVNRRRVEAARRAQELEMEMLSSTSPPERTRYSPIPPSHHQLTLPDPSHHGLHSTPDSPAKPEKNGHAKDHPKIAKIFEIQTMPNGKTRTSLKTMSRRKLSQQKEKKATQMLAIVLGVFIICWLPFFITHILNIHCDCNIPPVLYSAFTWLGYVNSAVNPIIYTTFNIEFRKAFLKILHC
#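 PathHunter beta-arrestin assay in DiscoveRx D2 cells. Compounds were added with an EC20 of dopamine (50 nM final) for 90 min at 37 deg C. Luminescence was read 1 h after detection reagent, with 57 uM dopamine as the EC100 control.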
# D2 ag-1 = activates the human D2 dopamine receptor; P14416; HEK293 T-REx D2 cells, calcium flux agonist mode; activation, % at 2 µM; actives 0.53% (n = 340,000); AID 485358;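 active = activation over 3 SD above normal in the single-dose calcium agonist read, cut at about 30% in these data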; also: 0% is about no effect
#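 In this primary screen, compounds producing a positive calcium signal within 180 s of addition to tetracycline-induced, force-coupled HEK293 Trex D2 cells are flagged; cells are dye-loaded with a no-wash calcium kit beforehand.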
# D2 antagonist = antagonizes the human D2 dopamine receptor; P14416; HEK293 TREx D2 cells, calcium flux, dopamine EC80; actives 2% (n = 340,000); inhibition, % at 10 µM; in the data active = inhibition above about 30%; inactive = below that, where a call was filed; also: 0% is about no effect
#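 HEK293 T-REx D2 cells, tet-induced, calcium dye no-wash. Cpd pintool add, 180 s kinetic, then EC80 DA, 180 s kinetic. Ca flux read.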
# D2 ag-2 = human D2 receptor agonism in beta-arrestin assay | P14416 | actives 0.084% (n = 360,000) | activation, % (no concentration beside the values) | DiscoveRx PathHunter D2 beta-arrestin, luminescence, 90 min; 100% = 57 uM dopamine signal; in the data active = activation above about 40%; inconclusive = between about 15% and that limit
#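 DiscoveRx PathHunter D2 beta-arrestin cells (2,100/well) attached overnight, then compound-stimulated 90 min at 37 C in HBSS/10 mM HEPES/0.1% Tween-20 buffer; beta-galactosidase complementation read by luminescence after 1 h at ambient temperature. Dopamine 57 uM final (EC100) as control.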
# D2 PAM-2 = D2 dopamine receptor (human) potentiation; potentiation, % at 10 µM; AID 485347; P14416; actives 0.34% (n = 340,000); HEK293 T-REx D2, calcium flux, EC20 dopamine potentiation;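 active = potentiation over 3 SD above the plate norm, cut at about 30% in these data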; also: 0% is about no effect
#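 Calcium flux readout, no-wash dye, 1 read/s. Inducible HEK293 Trex D2 line, overnight 30 C. Compound alone 180 s (agonist flags), then EC20 dopamine, another 180 s to score potentiation.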
# An asterisk follows results filed as active; ? = inconclusive; nt = no result given. Most compounds without a hit are left out; they make up all but 2.4% or so of the library.
SMILES,D2 PAM-1,D2 ag-1,D2 antagonist,D2 ag-2,D2 PAM-2
CN1/C(=C\C=C2/C(=O)Oc3ccccc3C2=O)C(C)(C)c2ccccc21,3,125*,68*,-2,-12
Cc1[nH]c2ccccc2c1/C=N/Nc1ccc(F)cc1F,nt,1,31*,nt,1
COc1ccc(C(CNC(=O)CCNS(=O)(=O)c2ccc(Br)cc2)N2CCOCC2)cc1 (stereo not given),-5,nt,nt,0,nt
CC(=O)OCCn1c(C)[n+](CCOC(C)=O)c2cc(Cl)c(Cl)cc21,-6,2,-8,4,-2
CC(=O)c1ccc(N2CCN(C(=O)[C@H](C)NC(=O)c3ccccc3Cl)CC2)cc1,1,0,-12,0,3
COc1ccc(C(C)(C)C)cc1NC(=O)c1c(C)noc1C,-4,0,-1,2,2
Oc1ccc[n+](CCCCC[n+]2cccc(O)c2)c1,-12,0,-11,-5,-4
COc1cccc(CNC(=O)C(C)n2ncn3cccc3c2=O)c1OC (stereo not given),nt,-1,nt,nt,nt
COc1cc(C(=O)O/N=C(\N)c2cccc([N+](=O)[O-])c2)cc(OC)c1OC,55*,0,2,?,15
CCOc1ccc(CCNC(=O)Cn2ncn3nc(-c4ccc(OC)cc4)cc3c2=O)cc1,-3,0,-12,0,-1
COc1ccc(Oc2c(C(F)(F)F)oc3c(CN4CCCC(C)C4)c(O)ccc3c2=O)cc1 (stereo not given),nt,nt,nt,nt,0
COc1ccccc1N1CC(C(=O)Nc2nc(C)cs2)CC1=O (stereo not given),-17,0,7,-3,-9
C=CCC(=O)N(CC)CC1CCCN(CCc2cccc(F)c2)C1 (stereo not given),-1,0,49*,-2,-17
CC(CC(=O)N1CCN(c2cccc(Cl)c2)CC1)S(=O)(=O)c1ccc2c(c1)NC(=O)CO2 (stereo not given),-21,1,-10,7,6
Cc1cc(C(=O)NCc2ccc(S(N)(=O)=O)cc2)c(C)o1,-4,0,30*,-2,-4
CC1CCN(CCCOc2ccc(OCc3ccccc3)cc2)CC1,-37,2,8,-9,-18
O=C(NCCc1ccc(F)cc1)c1cccc(NC(=O)c2ccccc2)c1,-2,1,-1,-7,-10
CC1CCN(S(=O)(=O)c2ccc3nc(Nc4cccc(F)c4)ccc3c2)CC1,nt,1,nt,nt,-2
O=C(N/N=C/c1cccc(Br)c1)c1ccc(Br)cc1,-14,-2,50*,-1,-20
COC(=O)c1cc(Cl)c(NC(=O)c2cc3ccccc3o2)cc1OC,-11,1,32*,-1,-5
O=C(c1cc(-c2ccccc2Cl)on1)N1CCN(C(=O)c2ccco2)CC1,-18,0,4,-2,-1
CC1(NC(=O)c2ccccc2)CCN(CCc2cccs2)C1=O (stereo not given),-8,nt,nt,-3,-5
O=C(O)c1nn(CCOc2ccc(Br)cc2)c(=O)c2ccccc12,-1,1,19,-1,7
CC1=NN(c2ccccc2)C(c2ccco2)C1 (stereo not given),-6,nt,nt,-6,nt
Cc1cc2c(cc1S(=O)(=O)N(CCO)Cc1ccccc1)OCC(=O)N2,nt,2,nt,nt,11
SMILES,D2 PAM-1,D2 ag-1,D2 antagonist,D2 ag-2,D2 PAM-2
O=C(Cc1ccccc1)N/N=C/c1ccccc1Cl,-12,-1,31*,-4,1
COc1cc(NC(=O)Cn2c(-c3ccccc3)cc(C(C)=O)c2C)cc(OC)c1,nt,0,nt,nt,7
CCOC(=O)c1c(C)[nH]c(C)c1C(=O)COC(=O)c1ccc(S(=O)(=O)C(F)F)cc1,8,0,39*,0,14
COc1ccc(-c2nc3cc(NC(=O)COc4ccc(F)cc4)ccc3o2)cc1,nt,2,nt,nt,10
CCOc1ccc(NC(=NCc2ccc3c(c2)OCO3)SC2CC(=O)N(c3ccccc3)C2=O)cc1 (stereo not given),-3,1,-8,-4,31*
Cn1cnc(S(=O)(=O)N2CCCCC2c2cc(C(=O)Nc3cccc4c3CCCC4)no2)c1 (stereo not given),0,nt,nt,-1,nt
CC(=O)Nc1ccc(CN2C(=O)C(Cc3ccccc3)ON=C2c2ncccc2C)cc1 (stereo not given),-4,nt,nt,-5,nt
CCOC(=O)c1ccc(NC(=O)CC2C(=O)OCCN2CC)cc1 (stereo not given),-2,-1,48*,-5,-4
CCN(CC)CCn1c(NCc2ccc3c(c2)OCO3)nc2ccccc21,-10,1,33*,-1,-20
Cn1nc(C(=O)OCC(=O)N2CCc3ccccc32)c2ccccc2c1=O,-21,-1,8,-1,32*
Cn1c(=O)c2sccc2n2c(CCCC(=O)NCc3ccc4c(c3)OCO4)nnc12,-9,0,-16,-2,35*
COc1ccc(NC(=O)CCSc2nc(C)cs2)cc1,-9,-1,14,-4,11
Cc1occc1C(=O)N/N=C/C=C/c1ccccc1[N+](=O)[O-],-5,-1,38*,-4,-20
COc1ccc(C(C)(C)C)cc1NC(=O)CCc1c(C)noc1C,-5,-1,63*,-4,9
O=C(Cc1ccc(Br)cc1)Nc1ccccc1Cl,-18,0,-2,-3,10
COc1cc2ccccc2cc1C(=O)NCC(c1cccs1)N(C)C (stereo not given),-16,-1,56*,-2,-13
CCOC(=O)C1CCN(CC(O)COc2ccc(S(=O)(=O)N3CCCC3)cc2[N+](=O)[O-])CC1 (stereo not given),-34,36*,12,-2,-23
COc1ccc(CCNC(=O)[C@@H](NC(N)=O)C(C)C)cc1,-21,10,50*,0,-1
Cc1[nH]c(=O)[nH]c(=O)c1S(=O)(=O)N1CCCC(C(=O)NCCc2ccc(Cl)cc2)C1 (stereo not given),-15,0,65*,-1,-17
CCN(CC)Cc1c(C(=O)N/N=C/c2ccccn2)nnn1-c1nonc1N,-1,nt,nt,2,nt
O=C(Oc1ccc2ccccc2c1)c1ccco1,2,0,-7,-3,-6
CCOC(=O)[C@H]1[C@H]2COc3ccc(Br)cc3[C@@H]2N2C(=O)CN(Cc3ccc(Cl)cc3)C(=O)[C@@]12C,-1,nt,nt,-4,nt
CC(C)(CNC(=O)c1ccc(Br)o1)N1CCOCC1,-17,0,7,-2,8
CCOC(=O)Cn1cnc2c(nnn2-c2ccc(F)cc2)c1=O,-1,0,32*,-4,7
CC(=O)c1ccc(OC(=O)COc2ccccc2Cl)cc1,-2,1,48*,-4,-4
Cc1cc2nc3c(=O)n(CCc4ccccc4)c(=O)[nH]c3nc2cc1N,18,95*,-13,8,-8
C/C(=N\NC(=O)c1cccnc1)c1cc(C)oc1C,-8,2,33*,-3,-7
CCS(=O)(=O)N1Cc2ccccc2CC1C(=O)N(C)CC(=O)Nc1cccc(F)c1 (stereo not given),-10,1,41*,-5,-6

# Screens as filed in PubChem BioAssay.
